In PubChem BioAssay one finds fold change, cell count and z-score data, which are given here for 15 molecules.

A short description of test [1]: viability loss with induced miR-34 in A549 – imaging, A549 dox-inducible miR-34, nuclei and caspase counts, primary screen (AID 1347080). The settings on record: A549 miR-34 inducible, Hoechst nuclei count, 48 h.
Test [2] can be described thus: MELAS cybrid and Rieske KO viability enhancers – cell-based, MELAS cybrids, Rieske KO mouse fibroblasts, CellTiter-Glo, primary screen (AID 1508586;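 active = mean z-score across replicates of 1.96 or higher in either the MELAS or the Rieske mutant cell line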;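 also: z relative to plate mean and SD of compound and empty wells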). To be noted: low glucose.
Where [3] appears, read: stronger effect = lower value, cell number ratio, induced over uninduced.
The mark [4] stands for this setting: measured here: relative caspase fold change +Dox/-Dox.
Where [5] appears, read: measured here: total cells with miR-34 induction, stronger effect = lower value.
Where [6] appears, read: measured here: total cells without miR-34 induction.
The mark [7] stands for this setting: MELAS cybrid survival, CellTiter-Glo 48 h, stronger effect = higher value.
[8] abbreviates: Rieske KO mouse fibroblast survival, CellTiter-Glo 72 h.

Activity calls are given as the source filed them.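 The calls were made as follows, unless noted: active = compounds whose cell count with miR-34 switched on is under 0.7 times the count with it off; inactive = the rest.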
Also: test concentration not given here.

For `CCC(C)[C@H]1O[C@]2(CCC1C)CC1C[C@@H](CC=C(C)C(O[C@H]3CC(OC)C(O[C@H]4CC(OC)C(O)C(C)O4)C(C)O3)C(C)C=CC=C3CO[C@@H]4C(O)C(C)=C[C@H](C(=O)O1)[C@]34O)O2` (stereo not given in full), the fold change was 1.18 (inactive) in test [1] (setting [3]) and 0.443 in test [1] (setting [4]). The cell count in test [1] (setting [5]) was found to be 3750; in test [1] (setting [6]), 3170. Moreover, the figures for the z-score in test [2] (setting [7]) and in test [2] (setting [8]) were -0.0305 (inactive) and 0.298, respectively.
Consider `C=C[C@@]1(C)CC(OC(=O)CSC2C[C@H]3CC[C@@H](C2)N3C)[C@]2(C)C(C)CC[C@]3(CCC(=O)[C@H]32)C(C)C1O` (stereo not given in full), for which the fold change in test [1] (setting [3]) is 0.984 (inactive); in test [1] (setting [4]) it was 1.2. Moreover, the results for the cell count in test [1] (setting [5]) and in test [1] (setting [6]) were 7780 and 7910, respectively. Besides, the z-score was 2.23 (active) in test [2] (setting [7]) and 5.36 in test [2] (setting [8]).
As for `C=CCc1cccc(C=NNC(=O)CN2CCN(Cc3ccccc3)CC2)c1O`, the fold change in test [1] (setting [3]) was 0.992 (inactive); in test [1] (setting [4]), 0.755. Moreover, the cell count in test [1] (setting [5]) is 3820; in test [1] (setting [6]), 3850. Further, the z-score was -0.146 (inactive) in test [2] (setting [7]) and -1.03 in test [2] (setting [8]).
For `CC(C)(C)c1ccc(-c2nc3ccccc3[nH]2)cc1`, the fold change in test [1] (setting [3]) is 0.982 (inactive); in test [1] (setting [4]), 0.555. The cell count in test [1] (setting [5]) is 8150; in test [1] (setting [6]) it was 8300. Moreover, the results for the z-score in test [2] (setting [7]) and in test [2] (setting [8]) were -0.625 (inactive) and -3.26, respectively.
`CCN(C)C(=O)Oc1cccc(C(C)N(C)C)c1` (stereo not given): the results for the fold change in test [1] (setting [3]) and in test [1] (setting [4]) were 0.91 (inactive) and 0.79, respectively. In addition, the values for the cell count in test [1] (setting [5]) and in test [1] (setting [6]) were 8110 and 8910, respectively. For the same molecule, the z-score was -0.173 (inactive) in test [2] (setting [7]) and 0.451 in test [2] (setting [8]).
For `Cc1cc(C=C2SC(=S)NC2=O)c(C)n1-c1cccnc1`, the results for the fold change in test [1] (setting [3]) and in test [1] (setting [4]) were 0.889 (inactive) and 0.503, respectively. Also, the cell count in test [1] (setting [5]) worked out at 7760; in test [1] (setting [6]) it was 8720. Besides, the z-score in test [2] (setting [7]) was -0.359 (inactive); in test [2] (setting [8]) it was -0.24.
`COC1CC2CCC(C)[C@@](O)(O2)C(=O)C(=O)N2CCCCC2C(=O)OC(C(C)CC2CCC(OCCO)C(OC)C2)CC(=O)C(C)C=C(C)C(O)C(OC)C(=O)C(C)CC(C)C=CC=CC=C1C` (stereo not given in full): the fold change is 1.03 (inactive) in test [1] (setting [3]) and 1 in test [1] (setting [4]). Moreover, the cell count stood at 4550 in test [1] (setting [5]) and 4420 in test [1] (setting [6]). The z-score is 0.115 (inactive) in test [2] (setting [7]) and 1.87 in test [2] (setting [8]).
Take `Cn1nc(C(C)(C)C)cc1C(=O)NC(Cc1cccc(Cl)c1)C(=O)NCC#N` (stereo not given): the fold change in test [1] (setting [3]) was 0.927 (inactive); in test [1] (setting [4]) it was 0.462. Further, the cell count stood at 7540 in test [1] (setting [5]) and 8140 in test [1] (setting [6]). Further, the values for the z-score in test [2] (setting [7]) and in test [2] (setting [8]) were 0.131 (inactive) and 0.0966, respectively.
Regarding `O=S(=O)(c1ccccc1)c1cnc2c(N3CCNCC3)cccc2c1`, the fold change in test [1] (setting [3]) is 0.946 (inactive); in test [1] (setting [4]) it was 0.61. For the same molecule, the cell count was 7690 in test [1] (setting [5]) and 8130 in test [1] (setting [6]). The z-score in test [2] (setting [7]) was -0.577 (inactive); in test [2] (setting [8]), -0.0242.
As for `O=C(NCc1cccc(O)c1)Nc1nc(-c2ccncc2)cs1`, the fold change was 0.899 (inactive) in test [1] (setting [3]) and 0.419 in test [1] (setting [4]). The results for the cell count in test [1] (setting [5]) and in test [1] (setting [6]) were 2990 and 3330, respectively. The z-score is 0.152 (inactive) in test [2] (setting [7]) and -1.61 in test [2] (setting [8]).
In the case of `CON=C(C(=O)NC1C(=O)N2C(C(=O)OCOC(=O)C(C)(C)C)=C(C=Cc3scnc3C)CS[C@H]12)c1csc(N)n1` (stereo not given in full), the fold change was 0.852 (inactive) in test [1] (setting [3]) and 0.561 in test [1] (setting [4]). Also, the cell count in test [1] (setting [5]) was determined as 7580; in test [1] (setting [6]) it was 8900. The z-score in test [2] (setting [7]) was -0.26 (inactive); in test [2] (setting [8]), 0.818.
As to `O=C(Nc1cccc(Cl)c1)c1ccccn1`, the fold change in test [1] (setting [3]) is 0.981 (inactive); in test [1] (setting [4]) it was 0.991. In addition, the values for the cell count in test [1] (setting [5]) and in test [1] (setting [6]) were 7550 and 7700, respectively. The z-score in test [2] (setting [7]) was 0.406 (inactive); in test [2] (setting [8]), -0.326.
With `O=NO`, the figures for the fold change in test [1] (setting [3]) and in test [1] (setting [4]) were 0.914 (inactive) and 1.01, respectively. Moreover, the values for the cell count in test [1] (setting [5]) and in test [1] (setting [6]) were 8730 and 9550, respectively. The z-score was -0.254 (inactive) in test [2] (setting [7]) and -0.15 in test [2] (setting [8]).
As for `O=CC(O)C(O)C(O)CO` (stereo not given), the fold change was 0.913 (inactive) in test [1] (setting [3]) and 0.975 in test [1] (setting [4]). Also, the cell count in test [1] (setting [5]) amounted to 7900; in test [1] (setting [6]), 8650. For the same molecule, the results for the z-score in test [2] (setting [7]) and in test [2] (setting [8]) were 0.55 (inactive) and -0.188, respectively.
Consider `CCc1c(Cl)c(O)c(Cl)c(O)c1C(=O)OC1C(C)OC(OCC2=CC=CCC(O)C(C)=CC(CC)C(O[C@@H]3OC(C)(C)C(OC(=O)C(C)C)C(O)C3O)C(C)=CC(C)=CC[C@H](C(C)O)OC2=O)C(OC)C1O` (stereo not given in full), for which the fold change in test [1] (setting [3]) was 0.841 (inactive); in test [1] (setting [4]), 0.698. The cell count in test [1] (setting [5]) was determined as 6980; in test [1] (setting [6]) it was 8290. The z-score in test [2] (setting [7]) is -0.301 (inactive); in test [2] (setting [8]) it was -0.0909.
